{
  "source": "PubChem BioAssay (Tox21)",
  "note": "Unmarked numbers belong to inactive results. Records with an inconclusive call do not appear. Activity calls are given as the source filed them. The call rests on the fitted dose curve. On the % scale 0 is the no-effect control and ±100 the full control effect.",
  "data": [
    {"target": "Acetylcholinesterase (Homo sapiens) (UniProt P22303)", "sequence (P22303 whole entry, looked up)": "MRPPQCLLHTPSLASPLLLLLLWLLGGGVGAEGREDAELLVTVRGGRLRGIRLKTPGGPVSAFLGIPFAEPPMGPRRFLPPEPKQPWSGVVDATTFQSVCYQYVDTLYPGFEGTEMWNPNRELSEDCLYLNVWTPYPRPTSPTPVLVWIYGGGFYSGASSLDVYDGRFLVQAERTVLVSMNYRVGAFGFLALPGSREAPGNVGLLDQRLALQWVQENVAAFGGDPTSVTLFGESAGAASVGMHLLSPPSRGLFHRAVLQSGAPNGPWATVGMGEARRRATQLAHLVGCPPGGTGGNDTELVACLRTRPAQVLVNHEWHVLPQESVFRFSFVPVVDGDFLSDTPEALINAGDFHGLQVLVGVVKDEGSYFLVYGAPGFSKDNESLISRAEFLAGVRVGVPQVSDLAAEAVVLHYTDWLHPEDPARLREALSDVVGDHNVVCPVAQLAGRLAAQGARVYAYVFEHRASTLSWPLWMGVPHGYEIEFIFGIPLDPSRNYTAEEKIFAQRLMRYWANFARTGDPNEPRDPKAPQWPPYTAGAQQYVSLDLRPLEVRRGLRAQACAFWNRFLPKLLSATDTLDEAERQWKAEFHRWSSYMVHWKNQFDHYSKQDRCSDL", "assay": "Acetylcholinesterase (AChE) small molecule antagonists: enzyme-based qHTS assay (AID 1347397); further: nearly all actives have a fitted effect of over 55% in size", "details": "Potency: AChE enzyme activity inhibition; outcome: AChE enzyme activity inhibition; series mostly up to 115 µM; activity change, negative = inhibition: at the top concentration", "in_short": "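Absorbance-based detection of thiocholine with DTNB served as the read-out. Recombinant human AChE was exposed to compound for 30 min at RT before a 10 min RT incubation with acetylthiocholine.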", "values": [
      {"smiles": "O=C(Nc1ccc(Oc2ccc(Cl)cc2)c(Cl)c1)c1cc(I)cc(I)c1O", "activity change, negative = inhibition": "-8.92% [at 53 µM]"},
      {"smiles": "CCC[C@@H]1C[C@@H](C(=O)N[C@@H]([C@H]2O[C@H](SC)[C@H](O)[C@@H](O)[C@H]2O)[C@@H](C)O)N(C)C1", "activity change, negative = inhibition": "0.121% [at 53 µM]"},
      {"smiles": "CO[Si](CCCS)(OC)OC", "activity change, negative = inhibition": "0.203%"},
      {"smiles": "CCCCCOC(=O)c1ccc(O)cc1", "activity change, negative = inhibition": "-0.936%"},
      {"smiles": "CC(=O)N(CC(=O)N(C)C)c1ccccc1", "activity change, negative = inhibition": "-4.61% [at 53 µM]"},
      {"smiles": "COC(=O)c1cccc(Cl)c1", "activity change, negative = inhibition": "-0.407%"},
      {"smiles": "CC(C)(C)c1nnc(NS(=O)(=O)c2ccc(N)cc2)s1", "activity change, negative = inhibition": "-0.109% [at 53 µM]"},
      {"smiles": "CCN(CC)CCc1nc(-c2ccccc2)no1", "activity change, negative = inhibition": "0.546% [at 53 µM]"},
      {"smiles": "O=C(O)c1cccc(C(F)(F)F)c1", "activity change, negative = inhibition": "1.12%"},
      {"smiles": "C=CCOC(=O)COCCC(C)C", "activity change, negative = inhibition": "-0.545%"},
      {"smiles": "CCCCCCC1(C)CCC(=O)O1", "note": "(stereo not given)", "activity change, negative = inhibition": "0.141%"},
      {"smiles": "COc1cccc(OC)c1C(=O)O", "activity change, negative = inhibition": "1.17%"},
      {"smiles": "CCCCN1CCCC1C(=O)Nc1c(C)cc(C)cc1C", "note": "(stereo not given)", "activity change, negative = inhibition": "-0.831% [at 53 µM]"},
      {"smiles": "C[N+](C)(CCOc1ccccc1)Cc1cccs1", "activity change, negative = inhibition": "0.27% [at 53 µM]"},
      {"smiles": "CCCCCCCCC1CCC(=O)O1", "note": "(stereo not given)", "activity change, negative = inhibition": "-0.199%"},
      {"smiles": "Sc1nc2ccccc2s1", "activity change, negative = inhibition": "1.94%"},
      {"smiles": "Cc1cccc2nccnc12", "activity change, negative = inhibition": "-2.41%"},
      {"smiles": "O=CCCc1ccccc1", "activity change, negative = inhibition": "0.138%"},
      {"smiles": "CCCCCCCCCCCCCCN(C)C", "activity change, negative = inhibition": "0.242% [at 23.6 µM]"},
      {"smiles": "CC(C)=CCC/C(C)=C/C=N/O", "activity change, negative = inhibition": "-0.393%"},
      {"smiles": "CC(C)c1cccc(C(C)C)c1NC(=O)NS(=O)(=O)c1cc(C(C)(C)O)co1", "activity change, negative = inhibition": "0.395%"},
      {"smiles": "COc1ccc(NS(=O)(=O)c2ccc(N)cc2)nn1", "activity change, negative = inhibition": "1.18% [at 53 µM]"},
      {"smiles": "CC(=O)c1ccc2c(c1)N(CCCN1CCC(CCO)CC1)c1ccccc1S2", "activity change, negative = inhibition": "-19.8% [at 53 µM]"},
      {"smiles": "C=C1CC[C@H]2O[C@]2(C)CC[C@@H]2[C@@H]1CC2(C)C", "activity change, negative = inhibition": "-0.273%"},
      {"smiles": "OCCCCCCO", "activity change, negative = inhibition": "2.04%"},
      {"smiles": "Nc1ccc(Cl)c([N+](=O)[O-])c1", "activity change, negative = inhibition": "1.5%"},
      {"smiles": "CN=C(NC#N)NCCSCc1csc(N=C(N)N)n1", "activity change, negative = inhibition": "1.48% [at 53 µM]"},
      {"smiles": "CCC(CC)C(C)CCOC(C)=O", "note": "(stereo not given)", "activity change, negative = inhibition": "0.46%"},
      {"smiles": "CCOC(=O)CC(=O)C(=O)OCC", "activity change, negative = inhibition": "0.41%"},
      {"smiles": "Clc1ccc2nsnc2c1NC1=NCCN1", "activity change, negative = inhibition": "0.207% [at 53 µM]"},
      {"smiles": "CCOC(=O)N1CCC(Nc2ccc(Cl)cc2N)CC1", "activity change, negative = inhibition": "-5.35% [at 53 µM]"},
      {"smiles": "CC(C)CCCC(C)CCO", "note": "(stereo not given)", "activity change, negative = inhibition": "0.624%"},
      {"smiles": "O=C1OC(OC(=O)c2cccnc2Nc2cccc(C(F)(F)F)c2)c2ccccc21", "note": "(stereo not given)", "activity change, negative = inhibition": "0.27% [at 53 µM]"},
      {"smiles": "CC1=C(/C=C/C(C)=C/C=C/C(C)=C\\C(=O)O)C(C)(C)CCC1", "activity change, negative = inhibition": "0.273%"},
      {"smiles": "O=C(O)COCC(=O)O", "activity change, negative = inhibition": "0.657%"},
      {"smiles": "CC(C)Cn1cnc2c(N)nc3ccccc3c21", "activity change, negative = inhibition": "-0.415% [at 23.6 µM]"},
      {"smiles": "Cc1cc(N)c(S(=O)(=O)O)cc1Cl", "activity change, negative = inhibition": "0.545%"},
      {"smiles": "COC(=O)c1ccccc1Cl", "activity change, negative = inhibition": "-2.24%"},
      {"smiles": "CCCC(=O)OC/C=C(\\C)CCC=C(C)C", "activity change, negative = inhibition": "0.388%"},
      {"smiles": "CCC(OCCCOC)OC(C)=O", "note": "(stereo not given)", "activity change, negative = inhibition": "-1.1%"}
    ]},
    {"target": "Acetylcholinesterase (Homo sapiens) (UniProt P22303)", "assay": "Acetylcholinesterase (AChE) small molecule antagonists: fluorescence cell-based qHTS assay (AID 1347398); further: nearly all actives have a fitted effect of over 50% in size; further: potency means the concentration at half of the fitted maximal effect", "details": "SH-SY5Y cells; Potency: AChE activity; outcome: AChE activity; series mostly up to 115 µM; activity change, negative = inhibition: at the top concentration", "in_short": "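Fluorimetric cell-based assay: intact SH-SY5Y cells, 30 min compound preincubation at 37 C, acetylthiocholine substrate with thiol probe Thiolite Green, 40 min RT development, fluorescence 490/520 nm.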", "values": [
      {"smiles": "O=C(Nc1ccc(Oc2ccc(Cl)cc2)c(Cl)c1)c1cc(I)cc(I)c1O", "activity change, negative = inhibition": "10.8% [at 53.7 µM]"},
      {"smiles": "CCC[C@@H]1C[C@@H](C(=O)N[C@@H]([C@H]2O[C@H](SC)[C@H](O)[C@@H](O)[C@H]2O)[C@@H](C)O)N(C)C1", "activity change, negative = inhibition": "5.91% [at 53.7 µM]"},
      {"smiles": "CO[Si](CCCS)(OC)OC", "activity change, negative = inhibition": "6.56%"},
      {"smiles": "CCCCCOC(=O)c1ccc(O)cc1", "activity change, negative = inhibition": "-4.1%"},
      {"smiles": "CC(=O)N(CC(=O)N(C)C)c1ccccc1", "activity change, negative = inhibition": "-3.77% [at 53.7 µM]"},
      {"smiles": "COC(=O)c1cccc(Cl)c1", "activity change, negative = inhibition": "1.63%"},
      {"smiles": "CC(C)(C)c1nnc(NS(=O)(=O)c2ccc(N)cc2)s1", "activity change, negative = inhibition": "-3.78% [at 53.7 µM]"},
      {"smiles": "CCN(CC)CCc1nc(-c2ccccc2)no1", "activity change, negative = inhibition": "6.39% [at 53.7 µM]"},
      {"smiles": "O=C(O)c1cccc(C(F)(F)F)c1", "activity change, negative = inhibition": "0.272%"},
      {"smiles": "C=CCOC(=O)COCCC(C)C", "activity change, negative = inhibition": "-5.17%"},
      {"smiles": "CCCCCCC1(C)CCC(=O)O1", "note": "(stereo not given)", "activity change, negative = inhibition": "-0.0083%"},
      {"smiles": "COc1cccc(OC)c1C(=O)O", "activity change, negative = inhibition": "1.65%"},
      {"smiles": "CCCCN1CCCC1C(=O)Nc1c(C)cc(C)cc1C", "note": "(stereo not given)", "activity change, negative = inhibition": "-6.6% [at 53.7 µM]"},
      {"smiles": "C[N+](C)(CCOc1ccccc1)Cc1cccs1", "activity change, negative = inhibition": "-1.24% [at 53.7 µM]"},
      {"smiles": "CCCCCCCCC1CCC(=O)O1", "note": "(stereo not given)", "activity change, negative = inhibition": "-3.61%"},
      {"smiles": "Sc1nc2ccccc2s1", "activity change, negative = inhibition": "2.7%"},
      {"smiles": "Cc1cccc2nccnc12", "activity change, negative = inhibition": "3.92%"},
      {"smiles": "O=CCCc1ccccc1", "activity change, negative = inhibition": "-2.59%"},
      {"smiles": "CCCCCCCCCCCCCCN(C)C", "activity change, negative = inhibition": "2.04% [at 23.8 µM]"},
      {"smiles": "CC(C)=CCC/C(C)=C/C=N/O", "activity change, negative = inhibition": "-13.7%"},
      {"smiles": "CC(C)c1cccc(C(C)C)c1NC(=O)NS(=O)(=O)c1cc(C(C)(C)O)co1", "activity change, negative = inhibition": "0.604%"},
      {"smiles": "COc1ccc(NS(=O)(=O)c2ccc(N)cc2)nn1", "activity change, negative = inhibition": "-0.423% [at 53.7 µM]"},
      {"smiles": "CC(=O)c1ccc2c(c1)N(CCCN1CCC(CCO)CC1)c1ccccc1S2", "Potency": "17.4 µM (active)"},
      {"smiles": "C=C1CC[C@H]2O[C@]2(C)CC[C@@H]2[C@@H]1CC2(C)C", "activity change, negative = inhibition": "-0.926%"},
      {"smiles": "OCCCCCCO", "activity change, negative = inhibition": "1.6%"},
      {"smiles": "Nc1ccc(Cl)c([N+](=O)[O-])c1", "activity change, negative = inhibition": "2.86%"},
      {"smiles": "CN=C(NC#N)NCCSCc1csc(N=C(N)N)n1", "activity change, negative = inhibition": "-10.6% [at 53.7 µM]"},
      {"smiles": "CCC(CC)C(C)CCOC(C)=O", "note": "(stereo not given)", "activity change, negative = inhibition": "3.42%"},
      {"smiles": "CCOC(=O)CC(=O)C(=O)OCC", "activity change, negative = inhibition": "-0.0086%"},
      {"smiles": "Clc1ccc2nsnc2c1NC1=NCCN1", "activity change, negative = inhibition": "-18.3% [at 53.7 µM]"},
      {"smiles": "CCOC(=O)N1CCC(Nc2ccc(Cl)cc2N)CC1", "activity change, negative = inhibition": "-18.7% [at 53.7 µM]"},
      {"smiles": "CC(C)CCCC(C)CCO", "note": "(stereo not given)", "activity change, negative = inhibition": "2.49%"},
      {"smiles": "O=C1OC(OC(=O)c2cccnc2Nc2cccc(C(F)(F)F)c2)c2ccccc21", "note": "(stereo not given)", "activity change, negative = inhibition": "14.3% [at 53.7 µM]"},
      {"smiles": "CC1=C(/C=C/C(C)=C/C=C/C(C)=C\\C(=O)O)C(C)(C)CCC1", "activity change, negative = inhibition": "-28.5%"},
      {"smiles": "O=C(O)COCC(=O)O", "activity change, negative = inhibition": "0.861%"},
      {"smiles": "CC(C)Cn1cnc2c(N)nc3ccccc3c21", "activity change, negative = inhibition": "-8.86% [at 23.8 µM]"},
      {"smiles": "Cc1cc(N)c(S(=O)(=O)O)cc1Cl", "activity change, negative = inhibition": "6.7%"},
      {"smiles": "COC(=O)c1ccccc1Cl", "activity change, negative = inhibition": "4.87%"},
      {"smiles": "CCCC(=O)OC/C=C(\\C)CCC=C(C)C", "activity change, negative = inhibition": "9.03%"},
      {"smiles": "CCC(OCCCOC)OC(C)=O", "note": "(stereo not given)", "activity change, negative = inhibition": "-5.64%"}
    ]}
  ]
}
